Compound activity: PubChem BioAssay, several laboratories
Hits are enriched below; roughly 3.9% of the tested compounds scored in any of these assays.
HIF act – HIF pathway transcriptional activation; U2OS HRE-luciferase reporter, luminescence; normalized: DMSO 0%, desferrioxamine 100%; activation, % at 7.5 µM (by protocol); actives 0.32% (n = 300,000);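 active = mean activation of at least 10% of the iron chelator positive control signal, with at least half of replicates also reaching 10%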
PLCg1 inh – PLC-gamma1 (human) inhibition, primary screen. P19174. purified PLC-gamma1, fluorogenic substrate, fluorescence. inhibition, % at 12.2 µM. actives 0.84% (n = 370,000); in the data active = inhibition above about 9.5%
PLC-beta3 inh – PLC-beta3 (human) inhibition, primary screen. Q01970. Purified PLC-beta3, fluorogenic substrate, fluorescence. inhibition, % at 12.2 µM. actives 0.18% (n = 370,000). AID 720704; in the data active = inhibition above about 11%;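 also: 0% = median of compound wells on plate and 100% = full blocker control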
CR mimetic SO – lowers age-related superoxide in aged yeast cells. S. cerevisiae aged cells, superoxide DHE fluorescence; hits give low values. superoxide response (% of plate mean), % at 10 µM. actives 0.18% (n = 330,000);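 active = superoxide response under a set limit, about three screen SD below normal, cut at about 65% in these data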;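 also: yeast aged for seven days with compound at 30 °C before DHE staining; 100% = average MFI of all compound-treated wells on the plate with controls excluded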
AHR activator – activators of human aryl hydrocarbon receptor; AHR-responsive luciferase reporter cells, luminescence; actives 2.5% (n = 320,000); activation, % at 5 µM; in the data active = activation above about 47%;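 also: 0% = vehicle wells and 100% = reference agonist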
HGIII-sPLA2 inh – Inhibits HGIII-sPLA2 liposome hydrolysis, primary screen | actives 0.56% (n = 370,000) | inhibition, % at 12.2 µM | QFRET BODIPY PC-A2 liposome hydrolysis, fluorescence;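 active = inhibition above mean plus 3 SD of compounds lying within the high and low control bounds, cut at about 19% in these data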;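 also: 0% = median of test compound wells and 100% = no enzyme DMSO wells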
Active calls of the source: *; i = inactive; . = not tested or not shown.

SMILES | HIF act | PLCg1 inh | PLC-beta3 inh | CR mimetic SO | AHR activator | HGIII-sPLA2 inh
Nc1nnnn1/N=C/c1ccccc1OCc1ccc(Cl)cc1Cl | 0 | 1 | 2 | 103 | 73* | -2
O=c1oc2ccccc2cc1-c1nnc(-c2cccc(Br)c2)o1 | 0 | -7 | -9 | 114 | 1 | 8
COC(=O)[C@]12C[C@H](CC(=O)N3CCOCC3)C(=O)N(Cc3cccc4ccccc34)C1=C[C@H](C1CCCC1)O[C@@H]2C | . | 1 | 5 | . | . | -11
Cc1cc(-c2n[nH]c(=S)n2/N=C/c2cccc(O)c2)n[nH]1 | 0 | 0 | -2 | 65* | 4 | 10
C#Cc1cccc(NC(=O)c2ccc3c(c2)C(=O)N(Cc2cccnc2)C3=O)c1 | 0 | 4 | 2 | 99 | 57* | -5
Cc1ccccc1Oc1ccc2c(c1)[C@@H]1C[C@H](N(C)C(=S)Nc3ccc(F)cc3)[C@H]([C@H](C)O)C(=O)N1CC2 | . | -4 | -4 | . | . | 0
O=c1c2ccccc2nc(COc2ccccc2)n1/N=C/c1cc([N+](=O)[O-])ccc1O | 11* | 3 | 3 | 89 | 7 | -16
COc1ccc(C2=NN(C(C#N)c3ccc(OC)cc3)C(c3ccccc3)C2)cc1 (configuration not stated) | 3 | -7 | -7 | 83 | 54* | -4
Cc1ccc2[nH]c3c(=O)n(CCN4CCNCC4)cnc3c2c1 | 1 | -4 | -11 | 96 | 21 | 0
Cc1ccc2ncccc2c1NS(=O)(=O)c1ccccc1 | -1 | -4 | -3 | 91 | 0 | 3
Nc1nn(-c2ccccc2)c2ccc([N+](=O)[O-])cc12 | -7 | 1 | -2 | 107 | 1 | 6
C[C@@H]1CN([C@H](C)CO)C(=O)c2cc(Br)cnc2O[C@H]1CN(C)C(=O)c1ccccc1 | . | 11* | 7 | . | . | 2
Cc1c(C(=O)N2CCCCC2)c(S(=O)(=O)NCCc2ccc(Cl)cc2)c(C)n1C | 14* | 1 | -4 | 78 | -1 | -5
O=S(=O)(c1ccc(NC(=S)Nc2ccc3c(c2)OCO3)cc1)N1CCOCC1 | 3 | -7 | -7 | 96 | 74* | 3
COc1ccc(Br)cc1Cn1nnc(C(=O)Nc2ccc3c(c2)OCCO3)c1N | 1 | 2 | -7 | 111 | 60* | -11
COc1ccccc1C(=O)Nc1cc(C)ccc1NC(=O)c1ccco1 | 0 | 4 | -6 | 93 | 65* | 7
COC(=O)C1C(=O)C=C(Nc2ccc(F)cc2F)CC1c1ccc(OC)cc1 (configuration not stated) | 1 | -5 | -1 | 104 | 0 | -6
CCOC(=O)c1c(C)[nH]c(C(=O)OCc2ccc([N+](=O)[O-])cc2)c1C | 0 | 1 | -3 | 113 | 53* | -4
CCc1ccccc1CNC(=O)C1CCC(CNS(=O)(=O)c2cccc3cccnc23)CC1 (configuration not stated) | . | 0 | 5 | . | . | -4
C=CCNc1nc(NCCO)nc(N2CCCC2)n1 | -1 | -1 | 2 | 87 | 65* | 5
COc1cccc(Nc2nc(NCCO)c3ccccc3n2)c1 | 2 | -7 | -8 | 99 | 49* | -6
Cc1cc(/C=C2/NC(=O)N(c3ccccc3)C2=O)c(C)n1-c1cccnc1 | 2 | -16 | -23 | 109 | 109* | -4
CCOC(=O)c1c(C)[nH]c(C(=O)COC(=O)c2ccc(N3CCCC3=O)cc2)c1C | 0 | -14 | 3 | 77 | 0 | 9
CCCC(=O)Nc1nc2ccc(NC(=O)c3ccccc3F)cc2s1 | 1 | -3 | -12 | 103 | 62* | -2
CCCCNC(=O)C(NC(=O)c1ccccc1)C(=O)c1ccccc1 (configuration not stated) | . | -2 | 5 | . | . | -1
SMILES | HIF act | PLCg1 inh | PLC-beta3 inh | CR mimetic SO | AHR activator | HGIII-sPLA2 inh
Cc1cc(C)cc(OCC(=O)NN2Cc3ccccc3C2=N)c1 | 0 | -2 | 2 | 105 | 3 | 9
CCOc1ccc(C2C(C(=O)c3ccco3)=C(O)C(=O)N2CCCn2ccnc2)cc1 (configuration not stated) | 0 | -3 | -3 | . | . | -1
COc1ccc(C(=O)c2c3ccc(C(F)(F)F)cc3[n+]([O-])n2CCCN)cc1 | 0 | -5 | -15 | 84 | 65* | 18
Cc1ccc(C(C)C)c(OCCNCCc2ccccc2)c1 | -2 | 4 | -1 | 91 | -1 | -2
O=S(=O)(c1ccccc1)N1c2cc(Cl)ccc2Oc2nc3ccccc3nc21 | . | -84 | -111 | 106 | 74* | -8
O=C1CSC(c2ccc(F)cc2)N1c1ccccc1F (configuration not stated) | 3 | 1 | 0 | 95 | 4 | -4
CCn1nc(NC(=O)c2ccncc2)c2cc3cccc(C)c3nc21 | 0 | -3 | 0 | 90 | 32 | -1
COc1ccc(Br)cc1CNC(=O)c1ccc2c(c1)N(C)CCS2 | 0 | i | i | 102 | 49* | 1
